# Laboratory results published in PubChem BioAssay (NCI).
# Compounds without any hit were thinned out: in the full panel of roughly 83,000, 20% have a hit.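 Each cell line was grown in a 96-well plate and treated with one concentration of compound for 48 hours. Values below 10 were considered active.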 Values without a mark were called inactive. The source made the active and inactive calls.
# Test system: MDA-MB-468 breast
# Assay: NCI-60 one-dose screen, 48 h (100 = growth as untreated, 0 = no growth, -100 = all killed)
# Conditions: 10 µM unless noted
row,SMILES,growth
1,CCOC(=O)[C@@H](C)C[C@H](Cc1ccccc1)NC(=O)c1csc([C@@H](C[C@H](C(C)C)N(C)C(=O)[C@H](CCC(C)C)NC(=O)[C@H]2CCCCN2C)OC(C)=O)n1,5.73% (active)
2,Cc1cc(C)c(CBr)c(C)c1,98.9%
3,NCCc1ccc(OCc2ccccc2)c(OCc2ccccc2)c1,48.5%
4,Nc1ccc2c(c1)oc1ccccc12,92.6%
5,Clc1ccc(N2COOC3(OOC2)C2CC4CC(C2)CC3C4)cc1,65.3%
6,CC[C@H](C)[C@H](NC(=O)[C@H]1CCCCN1C)C(=O)N(C)[C@H](CCc1nc(C(=O)N[C@@H](Cc2ccccc2)C[C@H](C)C(=O)O)cs1)C(C)C,36.1%
7,COc1cc[c]([Hg][Cl])cc1,-62.8% (active)
8,Cc1c(NS(=O)(=O)c2ccccc2)ccc([N+](=O)[O-])c1Cl,34.5%
9,C[n+]1c(/C=C/c2ccc(N(CCCl)CCCl)cc2)sc2ccccc21,-0.963% (active)
10,CCOP(=O)(NC[C@H]1O[C@](O)(CO)[C@@H](O)[C@@H]1O)OCC,107%
11,CC1=C2[C@@H](CC1)[C@]1(C)O[C@@](C(C)C)(C[C@H]1O)[C@H]2OC(=O)C1CC1c1ccccc1 (stereo not given in full),94.6%
12,S=P(Nc1ccccc1)(Nc1ccccc1)c1ccccc1,127%
13,O=C(O)c1nn(Cc2ccc(Cl)cc2)c2ccccc12,105%
14,COc1ccc(NP2(=O)OCC(C)(N)CO2)cc1 (stereo not given),105%
15,CCCCCCCC[n+]1ccc2ccccc2c1,8.79% (active)
